Screens: PubChem BioAssay, National Center for Advancing Translational Sciences (NCATS)
Pf growth 48h: P. falciparum growth inhibition at 48 hours (one generation); Potency, µM (doses to about 28.7 µM), most hits filed as inhibitors; actives 5.9% (n = 310,000); P. falciparum luciferase growth in erythrocytes, 48 h; AID 504832
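First compound was added to culture medium, then infected red cells at 0.1% parasitemia and 2% hematocrit (final). After incubation at 37 C under 5% CO2, luciferase detection reagent was dispensed and light output recorded.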
Sm TGR block: inhibitors of Schistosoma mansoni thioredoxin glutathione reductase; actives 3% (n = 360,000); Q962Y6; AID 485364; Potency, µM (highest dose often 114 µM), hits mostly inhibitors; purified TGR, DTNB reduction, TNB absorbance 405 nm; further: nearly all actives have a fitted effect of over 60% in size
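Kinetic colorimetric format: TGR-catalysed, NADPH-driven DTNB reduction monitored via TNB absorbance. Enzyme dispensed at 20 nM; compound exposure 15 min at room temperature before reaction start.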
HCV inh: blocks hepatitis C virus | Huh7.5.1 HCVcc-Cre infection, luciferase reporter, 44 h | Potency, µM (doses to about 41.8 µM), actives largely listed as inhibitors | actives 3.4% (n = 340,000) | AID 651820
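Luciferase read-out (15 sec integration) after a 15 min room-temperature substrate step quantifies HCVcc-Cre infection. Cells, 1,000 per well, had compound added 4 h post-plating, then virus at ~0.5 moi, and were cultured 44 h.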
HCMV inh: inhibitors of human cytomegalovirus | HFF cells, HCMV-luciferase reporter, 72 h; hits give low values | activity change, negative = inhibition, % at 57.5 µM | actives 4.5% (n = 410,000); in the data active means activity change below about -60%; inconclusive means no clear call, values can overlap the other calls; inactive means above about -39%
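Compounds were evaluated in HFFs infected with an HCMV luciferase reporter virus (MOI 1 PFU/cell). Luciferase in lysates collected 72 h post infection served as the replication measure.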
SARS PLP yeast: inhibitors of SARS-CoV papain-like protease in yeast; S. cerevisiae expressing SARS-CoV PLpro, growth rescue; Potency, µM (series often up to 32.9 µM), hits mostly activators; actives 0.19% (n = 330,000); calls by dose curve; further: nearly all actives have a fitted effect of over 55% in size
Pf growth 96h: P. falciparum growth inhibition at 96 hours | P. falciparum luciferase reporter growth, 96 h | Potency, µM (titrated, usually from 28.7 µM), hits mostly inhibitors | actives 6.9% (n = 320,000)
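Parasite growth measured via integrated firefly luciferase reporter in P. falciparum. Infected erythrocytes at 2% hematocrit, 0.05% parasitemia final were treated 96 hours at 37 C under 5% CO2, and luminescence was read.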
Each line names hits and unclear results; the compound was inactive in the other large screens. In the library only some 15% were active in any assay of this set; here they are far more common. Unless noted, the call rests on the fitted dose curve; in most records, active means well fitted curve in the direction sought with a large enough effect; inconclusive means small, poorly fitted or top-dose-only effect, or another doubt; inactive means no such curve, though single readings can be large; an effect the other way counts as inactive or inconclusive.

COC(=O)[C@@]12CCCN1[C@H](c1ccc(-c3ccccc3)cc1)[C@@H]1C(=O)N(C)C(=O)[C@@H]12	Pf growth 48h 7.38µM, Pf growth 96h inconclusive
COc1ccc(NC(=O)CNC(=O)c2ccco2)cc1	Pf growth 96h inconclusive
COc1ccc(C(O)c2ncc(-c3cccc(C(F)(F)F)c3)[nH]2)cc1F (configuration not stated)	none (no result: Pf growth 48h, Sm TGR block, HCV inh, SARS PLP yeast, Pf growth 96h)
CC12CN(C(=O)c3ccc(Cl)cc3)C3(C#N)CC1CCC23C (configuration not stated)	none (no result: Pf growth 48h)
Fc1ccc(Nc2nc3nonc3nc2Nc2cccc(C(F)(F)F)c2)cc1	HCMV inh -101 (no result: Pf growth 48h, HCV inh, SARS PLP yeast, Pf growth 96h)
COc1cccc(-c2sc3ccc(OC)cc3c2-c2cc(F)cc(OC)c2)c1	Pf growth 48h inconclusive, Pf growth 96h 2.9µM
COc1ccccc1CN1CC(C(=O)NCc2cccc(Cl)c2)CCC1=O (configuration not stated)	SARS PLP yeast inconclusive
COc1ccc(C)cc1S(=O)(=O)N1CCN(C(=O)c2ncoc2-c2cccc(C)c2)CC1	Pf growth 96h 0.93µM
COc1ccc(/C=C/C(=O)c2ccccc2)cc1COc1ccccc1F	Pf growth 48h inconclusive, HCV inh inconclusive, Pf growth 96h inconclusive
COc1cc(CCC(=O)OCC(=O)Nc2ccc(C)cc2Cl)cc(OC)c1OC	none
COc1ccc(NC(=O)Nc2nnc(N3CCCCCC3)s2)c(OC)c1	none (no result: Pf growth 48h, HCV inh, SARS PLP yeast, Pf growth 96h)
Cc1oc2c(CN3CCCCC3C)c(O)ccc2c(=O)c1-c1ccc(Br)cc1 (configuration not stated)	Pf growth 48h 13µM, Pf growth 96h 13µM
COC(=O)c1cc(-c2ccccc2)sc1N	HCV inh 2µM (no result: Pf growth 48h)
CCN(CC)C(=O)c1c2c(nc3ccccc13)-c1ccccc1CC2	Pf growth 48h 7.4µM, HCV inh inconclusive, Pf growth 96h inconclusive
O=C(C1CCN(C2CC(=O)N(c3cccc(Cl)c3)C2=O)CC1)N1CCCCCC1 (configuration not stated)	Sm TGR block 14.1µM
CCOC(=O)C1CCN(C2CCN(C(=O)c3oc4c(C)c(C)ccc4c3C)CC2)CC1	Pf growth 48h 13µM
CC1CN(C(=O)/C=C/c2cccc([N+](=O)[O-])c2)CC(C)O1 (configuration not stated)	none (no result: Pf growth 48h, Sm TGR block, SARS PLP yeast, Pf growth 96h)
Cc1cc(Nc2ccc(O)cc2)n2c(nc3ccccc32)c1C#N	none
CCC(=O)NC(c1ccco1)c1cc(Cl)c2ccccc2c1O (configuration not stated)	Sm TGR block inconclusive, HCMV inh inconclusive, Pf growth 96h inconclusive (no result: HCV inh)
Cc1ccc(-n2ncc(C(=O)N3CCc4ccccc4C3)c2NC(=O)c2ccco2)cc1C	Sm TGR block 32µM
Cc1cccc(C(=O)NCC(c2cccs2)N2CCOCC2)c1 (configuration not stated)	none
Cc1cc2c(=Cc3ccc(N(C)C)cc3)c3ccccc3n2[n+]1C	HCV inh 1.3µM, HCMV inh -97 (no result: Pf growth 48h, Sm TGR block, SARS PLP yeast, Pf growth 96h)
CO[C@@H]1CN(C)C(=O)c2cc(NC(=O)NC3CCCCC3)ccc2OC[C@@H](C)N(CC2CCOCC2)C[C@@H]1C	none (no result: Pf growth 48h, Sm TGR block, HCV inh, SARS PLP yeast, Pf growth 96h)
O=C(Cn1nnc2ccccc2c1=O)Nc1ccc2c(c1)CCC2	Pf growth 96h inconclusive
Cc1ccc(NC(=O)CS(=O)CC(=O)NC23CC4CC(CC(C4)C2)C3)cc1 (configuration not stated)	none
CC(=O)N(Cc1cccnc1)Cc1cc2ccccc2[nH]c1=O	none
COc1ccc2c(C)cc(=O)[nH]c2c1	Pf growth 96h inconclusive
CCOc1ccc(NS(=O)(=O)c2ccc(C(=O)NCc3ccncc3)cc2)cc1	Pf growth 48h inconclusive, HCV inh 7.1µM
COC(=O)[C@H]1[C@H](CO)[C@H]2Cn3c(ccc(Br)c3=O)[C@H]2N1C(=O)c1ccccn1	none (no result: Pf growth 48h, Sm TGR block, HCV inh, SARS PLP yeast, Pf growth 96h)
